Screening results (PubChem)
Luc counter: blocks Kinase-Glo luciferase, a counter-screen artifact; Q27757; Kinase-Glo luciferase, ATP luminescence, 8 min; Potency, µM (titrated, usually from 38.3 µM), for the others: at the highest dose activity change, negative = inhibition, actives largely listed as inhibitors; 200,000 compounds, 0.28% hits; AID 1379; note: % is set by controls: 0 for no effect and ±100 for the full control effect; nearly all actives have a fitted effect of over 60% in size
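Light output from Kinase-Glo luciferase with luciferin and 10 uM ATP in 50 mM imidazole pH 7.2, KCl, MgCl2, Tween 20, BSA; compound pin-delivered, 8-min ambient incubation, then luminescence read.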
ELG1 genotox: inducers of genotoxicity in HEK293T ELG1-luciferase cells. Potency, µM (doses to about 46 µM), inactives show at the top dose activity change, positive = activation, hits mostly activators. HEK293T ELG1-luciferase reporter, luminescence, 16 h. AID 504466. 330,000 compounds, 1.3% hits; note: % of control where 0% means no effect; nearly all actives have a fitted effect of over 60% in size
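HEK293T cells expressing luciferase-tagged ELG1 were exposed to compound or DMSO vehicle for 16 hr at 37 °C and 5% CO2. Luciferase activity was then measured with ONE-Glo after 30 min at room temperature.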
NPC1 prom act: activates the NPC1 promoter | Huh7 NPC1 promoter luciferase reporter, 24 h | Potency, µM (doses to about 9.22 µM), for the others: at the top dose activation, most hits filed as activators | 320,000 compounds, 2.4% hits; note: % of control where 0% means no effect; nearly all actives have a fitted effect of over 60% in size
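In 1536-well qHTS, Huh7 cells harboring an NPC1 promoter–luciferase construct received compound for 24 h; activation was quantified by luminescence following luciferase reagent addition.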
FLuc counter: firefly luciferase modulation, counter-screen for miR-21 project. AID 588342. 360,000 compounds, 6.9% hits. purified FLuc, Km substrates, luminescence inhibition. P08659. Potency, µM (top dose mostly 57.5 µM), for inactives: at the highest dose activity change, negative = inhibition, usual class: inhibitors;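 note: plate controls were vehicle for no effect and reference inhibitor for full effect; nearly all actives have a fitted effect of over 55% in size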
Target sequence (P08659 whole entry, looked up): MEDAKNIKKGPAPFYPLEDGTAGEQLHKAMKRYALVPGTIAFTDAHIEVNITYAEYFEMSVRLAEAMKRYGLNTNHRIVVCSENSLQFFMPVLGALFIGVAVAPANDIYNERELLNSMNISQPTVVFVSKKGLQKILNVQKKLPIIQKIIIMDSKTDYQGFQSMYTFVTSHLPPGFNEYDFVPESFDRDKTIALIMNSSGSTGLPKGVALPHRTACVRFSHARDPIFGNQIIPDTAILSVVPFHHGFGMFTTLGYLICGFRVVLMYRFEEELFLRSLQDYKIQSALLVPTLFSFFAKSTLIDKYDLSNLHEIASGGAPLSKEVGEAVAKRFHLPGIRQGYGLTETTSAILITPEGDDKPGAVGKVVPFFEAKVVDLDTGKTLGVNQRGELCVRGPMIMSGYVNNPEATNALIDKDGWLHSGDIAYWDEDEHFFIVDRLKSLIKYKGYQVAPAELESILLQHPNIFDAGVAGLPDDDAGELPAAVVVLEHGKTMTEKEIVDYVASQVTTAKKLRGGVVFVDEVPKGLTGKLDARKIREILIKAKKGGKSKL
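Purified P. pyralis luciferase (10nM final) with 10uM D-luciferin and 10uM ATP (Km levels) in 50mM Tris acetate pH 7.5, 10mM Mg acetate, 0.01% Tween-20, 0.05% BSA; qHTS 6-point titration, ~60 µM downward; luminescence read.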
SMN2 splice up: SMN2 splice variant enhancement. HEK293 SMN2-luciferase splicing reporter, luminescence, 30-36 h. Potency, µM (top dose mostly 46.1 µM), for the others: top-dose activity change, positive = activation, hits mostly activators. 210,000 compounds, 2.8% hits. AID 1458; note: % of control where 0% means no effect; nearly all actives have a fitted effect of over 55% in size
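qHTS luciferase splicing reporter: luminescence rises when SMN2 exon 7 is included in transfected HEK293 cells. Compound exposure lasted 30-36 h at 37C, with 4.5 mM final sodium butyrate as control, followed by a ONE-Glo read.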
Rab9 prom act: activators of Rab9 promoter | Huh7 Rab9 promoter-luciferase reporter, luminescence, 24 h | Potency, µM (top dose mostly 9.22 µM), without a hit: at the highest dose activation, negative = inhibition, usual class: activators | 320,000 compounds, 2.8% hits; note: % of control where 0% means no effect; nearly all actives have a fitted effect of over 60% in size
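Promoter activation is measured as luciferase luminescence in Huh7 cells stably transfected with a Rab9 promoter–luciferase construct, following 24 h compound exposure at 37 °C and 10 min reagent incubation at ambient temperature.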
Starred values were filed as active, the others as inactive; ? = inconclusive; . = no result shown; [ ] = another dose, or the depositor's remark. Only some compounds are listed: those with a hit (about 7.5% of all), similar ones and a draw of the others. Calls come from the whole dose curve; as a rule, active = well fitted curve in the direction sought with a large enough effect; inconclusive = small, poorly fitted or top-dose-only effect, or another doubt; inactive = no such curve, though single readings can be large; an effect the other way counts as inactive or inconclusive. Potency is the fitted concentration of half-maximal effect.

SMILES	Luc counter	ELG1 genotox	NPC1 prom act	FLuc counter	SMN2 splice up	Rab9 prom act
COc1ccc(C(=O)N/N=C(\C)c2ccccn2)cc1OC	.	?	-5.2%	?	.	-30.1%
Cc1ccc2c(c1Br)C(O)(CC(=O)c1ccc(F)cc1)C(=O)N2 (configuration not stated)	.	.	.	-5.9%	.	.
c1ccc(C(c2ccccc2)N2CC3(CCNCC3)C2)cc1	-3.1%	.	.	.	-6.0%	.
N/C(=N\OC(=O)COc1ccccc1)c1ccccn1	-5.2%	?	19.0%	?	-9.2%[1.84 µM]	23.4%
N/C(=N\OC(=O)c1ccc(Cl)cc1Cl)c1ccccc1	11.2µM*	?	4.47µM*	0.169µM*	?	0.501µM*
CCOC(=O)c1cc(-c2ccccc2)n(CC(=O)Nc2ccc(OC)cc2OC)c1C	.	.	.	0.4%	.	.
O=C(O)c1ccccc1C(=O)Nc1ccc(Oc2ccccc2)cc1	.	1.2%	-0.3%	26.9µM*	.	1.3%
O=C(Nc1ccc2c(c1)CCC2)c1ccccc1F	-17.1%	?	0.891µM*	3.01µM*	4.47µM*	0.708µM*
O=C(Nc1cccc(S(=O)(=O)NC2=NCCC2)c1)c1ccc(OC(F)F)cc1	.	-0.2%	-3.0%	10.7µM*	.	-0.4%
N/C(=N\C(=S)Nc1ccccc1)c1ccccc1	.	?	0.501µM*	10.7µM*	.	0.708µM*
CCc1cc2c(=O)oc(-c3ccc(Br)cc3)nc2s1	.	-0.8%	13.6%	6.01µM*	.	17.8%
Cc1cc(C)c2c(-n3cccc3)c(C(=O)O)sc2n1	-9.5%	?	1µM*	2.69µM*	?	0.631µM*
COCCN=C1NN=C(c2ccc(C)c([N+](=O)[O-])c2)CS1	-1.1%	18.3µM*	2.82µM*	15.1µM*	11.2µM*	4.47µM*
COc1ccc(/C(N)=N/OC(=O)/C=C/c2ccccc2)cc1	0.7%	4.7%	-3.3%	15.1µM*	24.4%	18.4%
Cn1cc(/C=N/NC(=O)c2cc3cc(Br)ccc3o2)c2ccccc21	.	-0.8%	9.4%	8.49µM*	.	5.2%
Cc1nc(SCc2ccc(C#N)cc2)n[nH]1	.	1.8%	11.1%	-18.6%	.	9.4%
CC1(C)CC(=O)c2c(O)cc(OCC(=O)N3CCN(c4ccc(F)cc4)CC3)cc2O1	.	-13.1%	-2.5%	21.3µM*	.	4.1%
COc1ccc(NC(=O)c2ccccn2)cc1	12.6µM*	?	0.501µM*	2.69µM*	1.58µM*	?
Cc1cccc(NC(=O)CN2C(=O)C(c3ccc(F)cc3)=NC23CCCCCC3)c1C	.	.	.	-8.0%	4.5%	.
CC(=O)NS(=O)(=O)c1ccc(NC(=O)c2cc(-c3ccc(C)c(C)c3)nc3ccccc23)cc1	-1.2%	2.8%	13.1%	1.35µM*	1.9%	10.0%
COc1ccc(NC(=O)C(=O)NCCC2CCCCN2S(=O)(=O)c2cccs2)cc1 (configuration not stated)	.	-4.8%	-27.3%	-14.5%	.	-15.1%
COc1ccc(N=Nc2n(C)c3ccccc3[n+]2C)cc1	.	0.92µM*	0.708µM*	0.0757µM*	.	?
O=C1NC(=S)N/C1=C\c1ccc(N2CCOCC2)cc1	-6.6%	?	29.2%	21.3µM*	18.2%	23.4%
CCc1ccc(-c2nc(-c3ccncc3)no2)cc1	8.2%	0.731µM*	0.355µM*	0.675µM*	7.94µM*	?
COc1ccccc1C(=O)NC(=O)CSc1nc(C)cs1	.	-1.5%	-3.2%	13.5µM*	.	9.2%
SMILES	Luc counter	ELG1 genotox	NPC1 prom act	FLuc counter	SMN2 splice up	Rab9 prom act
O=Cc1cccc(OC(=O)c2ccc(Cl)cc2Cl)c1	-0.2%	11.6µM*	?	16.9µM*	?	?
CCCCC(=O)Nc1ccc(NC(=S)NC(=O)CC(C)C)cc1OC	9.8%	0.0%	-4.3%	13.6%	?	3.9%
COc1ccc(OC)c(NC(=O)N2CCC(CN3CCCCC3)CC2)c1	.	.	.	0.4%	.	.
NS(=O)(=O)c1ccc(N2CCOCC2)c(C(=O)NCCCSc2ccccc2)c1	.	0.1%	-0.7%	2.4%	.	-3.8%
Cc1ccc(NC(=O)CSc2nc3c(oc4ccccc43)c(=O)n2Cc2ccco2)cc1F	.	.	.	1.0%	-2.8%	.
Cc1ccc2nc(-c3ccc(Cl)c(NC(=O)COc4ccc(C(C)C)cc4)c3)oc2c1	.	.	.	10.7µM*	17.1%	.
O=C(CCC(=O)c1ccc(Oc2ccccc2)cc1)Nc1cccc(Cl)c1	0.2%	1.0%	0.3%	0.7%	0.5%	-1.3%
CCn1c(=N)c(C(=O)NC2CCCC2)cc2c(=O)n3cc(C)ccc3nc21	.	.	.	2.9%	2.5%	.
COc1cc(/C=C/C2=NNC(=O)CC2)cc(OC)c1OC	.	?	-2.8%	-1.3%	.	-4.0%
O=C(O)c1ccc(NNC(=S)Nc2cc(C(F)(F)F)ccc2Cl)cc1	.	18.3µM*	12.6%	23.9µM*	.	9.3%
CCN(CC(=O)NCc1ccc(Cl)cc1)C(=O)/C=C/c1ccccc1	.	-0.9%	-2.3%	-5.6%	.	3.7%
COc1ccc(NC(=O)CCC(=O)Nc2ccc3nc(N4CCOCC4)cc(C)c3c2)c(OC)c1	.	?	?	2.69µM*	.	2.51µM*
CCc1nc(SCC(=O)NCCc2ccccc2)c2oc3ccccc3c2n1	-3.7%	-4.9%	-3.3%	-19.4%	-15.5%	4.3%
COc1ccc(/C=C/C(=O)N2CCC(c3nc4ccccc4o3)CC2)cc1	.	.	.	19µM*	.	.
COc1ccc(NC(=O)c2ccc3c(c2)OCCO3)cc1OC	.	5.62µM*	1.41µM*	2.69µM*	.	2.24µM*
O=C(Nc1ccc2nc(-c3ccccn3)[nH]c2c1)C1CCCCC1	-3.7%	20.6µM*	?	5.36µM*	11.2µM*	?
COc1ccc(C(=O)N2CCC3(CCN(Cc4ccccc4)CC3)CC2)cc1	-3.1%	.	.	.	-9.3%	.
Cc1ccc(S(=O)(=O)c2nnn3c2nc(N2CCN(c4cccc(C)c4C)CC2)c2ccccc23)cc1C	.	.	.	-0.8%	.	.
CC(C)Cc1nnc(NC(=O)C2=COCCO2)s1	.	?	?	16.9µM*	.	?
Cc1ccc(C(=O)CSc2nnc(C3CC3)n2C2CC2)s1	.	?	?	19µM*	.	?
COc1ccccc1-c1cc(-c2ccccc2)nc(=O)[nH]1	.	0.6%	1.0%	-0.2%	.	-2.2%
CCn1cc2nc(SCC(=O)Nc3ccc(OC)c(OC)c3)n(Cc3ccc(OC)cc3)c(=O)c2n1	.	6.8%	-0.7%	16.9µM*	.	7.7%
